Screening data: PubChem, National Center for Advancing Translational Sciences (NCATS)
The list is not random: actives were taken first. Their share in the collection is about 17%.
TDP1 inh: blocks human tyrosyl-DNA phosphodiesterase 1 | Potency, µM (series often up to 130 µM), most hits filed as inhibitors | 0.28% of 350,000 active | recombinant TDP1, AlphaScreen DNA substrate cleavage | AID 485290; further: nearly all actives have a fitted effect of over 40% in size
Target sequence (Q9NUW8 whole entry, looked up): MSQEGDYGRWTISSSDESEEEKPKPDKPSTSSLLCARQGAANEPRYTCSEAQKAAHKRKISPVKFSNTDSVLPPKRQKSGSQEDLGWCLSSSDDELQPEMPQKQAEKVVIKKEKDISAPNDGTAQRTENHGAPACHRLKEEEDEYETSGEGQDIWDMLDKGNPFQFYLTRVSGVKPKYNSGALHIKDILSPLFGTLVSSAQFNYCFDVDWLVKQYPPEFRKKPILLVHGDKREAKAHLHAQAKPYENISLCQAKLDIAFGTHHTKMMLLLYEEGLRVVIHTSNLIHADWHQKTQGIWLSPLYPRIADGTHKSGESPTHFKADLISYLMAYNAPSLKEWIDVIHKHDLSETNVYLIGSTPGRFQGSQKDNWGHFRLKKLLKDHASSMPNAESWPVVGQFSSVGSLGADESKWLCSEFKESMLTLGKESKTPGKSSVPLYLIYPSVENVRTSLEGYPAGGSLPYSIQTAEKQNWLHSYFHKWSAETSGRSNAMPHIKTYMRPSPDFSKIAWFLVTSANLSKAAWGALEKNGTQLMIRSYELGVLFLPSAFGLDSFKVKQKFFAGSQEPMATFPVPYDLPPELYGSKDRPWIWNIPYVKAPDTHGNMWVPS
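AlphaScreen read-out: signal falls as enzyme removes the 3' tyrosine-FITC from a 5'-biotinylated DNA oligo (15 nM, 5 min, RT). Enzyme was E. coli-made recombinant Tdp1 at 1 nM, exposed to compound for 15 min beforehand; beads 10 ug/ml, 10 min.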
TDP1 cell noCPT: qHTS for Inhibitors of human tyrosyl-DNA phosphodiesterase 1 (TDP1): qHTS in cells in absence of CPT; AID 686978, 2013; Potency, µM (top dose mostly 46.2 µM), most hits filed as inhibitors; DT40 Tdp1-/- hTDP1 cells, no CPT, ATP luminescence, 48 h; 15% of 420,000 active; further: nearly all actives have a fitted effect of over 55% in size
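Chicken DT40 Tdp1-/- cells complemented with human TDP1, screened without camptothecin (DMSO vehicle only), 400 cells/well. Compounds pin-transferred, cells incubated at 37 °C for at least 48 hr. Growth read as ATP-dependent luminescence (CellTiter-Glo, 30 min at RT).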
ClpP mod: qHTS Assay for Activators of ClpP; 1.9% of 340,000 active; Potency, µM (series often up to 57.5 µM); purified B. subtilis ClpP, FRET peptide cleavage, 20 min; ATP-dependent Clp protease proteolytic subunit (Bacillus subtilis (strain 168)), P80244; active means well fitted falling curve with a large enough effect; inconclusive means small, poorly fitted or top-dose-only effect; inactive means no such curve, though single readings can be large or run the other way; further: the source files actives as falling curves though it sought activators and does not explain the sign; nearly all actives have a fitted effect of over 65% in size
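ClpP 10 microg/mL final, pH 8 Tris/KCl buffer with BSA, glycerol, Tween-20; compound pinned in; FRET-FV substrate; RT 20 min; Ex320/Em430; ΔFRET vs ADEP 5.8 microM, DMSO, no enzyme.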
TDP1 cell CPT: growth inhibition of DT40 Tdp1-/-;hTDP1 cells with camptothecin (screen for TDP1 inhibitors). chicken DT40 Tdp1-/-;hTDP1 cells + 20 nM CPT, ATP luminescence, 48 h. Potency, µM (series often up to 46.2 µM), actives largely listed as inhibitors. 12% of 420,000 active. AID 686979; further: nearly all actives have a fitted effect of over 55% in size
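Chicken DT40 Tdp1-/- cells stably complemented with human TDP1 were seeded at 400 cells/well in medium containing 20 nM camptothecin, exposed to pin-transferred compounds, and grown at 37 °C for at least 48 hr. Viability was read as ATP luminescence.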
Hits are given with their value; n = inactive; u = inconclusive; x = no result shown; ! = not active in a repeat; [ ] = remark or other dose. Unless noted, the call rests on the fitted dose curve; in most records, active means well fitted curve in the direction sought with a large enough effect; inconclusive means small, poorly fitted or top-dose-only effect, or another doubt; inactive means no such curve, though single readings can be large; an effect the other way counts as inactive or inconclusive.

SMILES	TDP1 inh	TDP1 cell noCPT	ClpP mod	TDP1 cell CPT
c1cc(Nc2ncnc3sccc23)cc(-c2nnc3n2CCCCC3)c1	n	u	n	20.6µM
O=C(C1=NN(c2ccccc2)C2C(=O)N(c3ccccc3)C(=O)C12)c1ccccc1 (stereo not drawn)	n	n	n	n
CC(C)OCCCn1c(SCC(=O)N2CCc3ccccc32)nc2ccccc2c1=O	n	11.6µM	n	u
O=C(NCCN1CCCCC1)c1cc(Cl)ccc1Cl	x	n	n	n
CCCCSc1nnc(CSc2nc3nc(C)cc(C)n3n2)o1	n	n	n	u
O=C(Nc1ccc2oc(-c3ccccc3F)nc2c1)c1ccccc1Cl	n[12.3 µM]	13µM	n	u
Cc1cccc2sc(N(CCCN(C)C)C(=O)c3ccc(S(=O)(=O)N4CCc5ccccc5C4)cc3)nc12	n	6.5µM	n	4.1µM
CC(Oc1cccnc1[N+](=O)[O-])C(=O)Nc1cccc(Cl)c1 (stereo not drawn)	n	u	n	n
Cc1ccccc1Nc1nc(N)nc(CN(C)c2ccccc2)n1	n	u	n	n
Cc1cc(-c2ccccc2)nc(Nc2nc3c(C)cccc3c(=O)[nH]2)n1	x	u	n	u
COc1ccc(C(=O)NCCCN2CCN(CCCNC(=O)c3ccc(OC)c(OC)c3)CC2)cc1OC	n	n	x	n
Cc1cc(C(=O)CN2C(=O)NC3(CCCCC3)C2=O)c(C)n1Cc1ccc2c(c1)OCO2	n	23µM	n	8.2µM
CC12CCC(=O)N1C(C(=O)OCC(=O)Nc1cccc(Br)c1)CS2 (stereo not drawn)	n	u	x	n
COc1ccc(S(=O)(=O)NCCc2c(C)nn(C)c2Oc2ccccc2)cc1	n	23.1µM	n	u
COc1cc(/C=N/NC(=O)c2cccc(NC(=O)c3ccccc3)c2)ccc1O	n	u	x	n
CCOC(=O)c1c(NC(=O)c2ccccc2C(=O)O)sc2c1CCCC2	x	n	n	n
CCCCCOc1ccc(Cn2c(=O)oc3ccccc32)cc1	n	n	n	n
Cc1ccc(/C=N/NC(=O)c2cccnc2)s1	n	n	x	u
O=c1c2ccccc2nc(COc2ccccc2)n1/N=C/c1cc([N+](=O)[O-])ccc1O	n	13µM	n	6.5µM
CC(C)=CCC/C(C)=C/CNC(=O)C[C@H]1C[C@H](C(=O)N2CCOCC2)[C@@]2(C)c3[nH]c4cc(CCC(=O)N(C)C)ccc4c3CCN2C1=O	n	16.4µM	n	23.1µM
c1csc(CNc2ncnc3sccc23)c1	x	5.2µM	n	5.2µM
Cc1ccsc1CN(Cc1ccco1)C(=O)c1ccc(Cl)cc1	n	13µM	n	16µM
Cc1ccc(-c2cc(C(=O)NCCCN3CCOCC3)c3ccccc3n2)cc1C	n	u	x	n
O=C1CC(c2nnc(Cc3ccc(F)cc3)o2)CN1c1ccccc1 (stereo not drawn)	n	n	n	n
COc1ccc(OC(C)C(=O)NCc2nc(-c3ccc(Cl)cc3)no2)cc1 (stereo not drawn)	n	u	n	u
SMILES	TDP1 inh	TDP1 cell noCPT	ClpP mod	TDP1 cell CPT
COc1ccc(OC)c(/C=N/NC(=O)CC2C(=O)NN=C2C)c1 (stereo not drawn)	n	n	28µM	n
Cc1ccc(C(=O)NCC(=O)OCc2nc3ccsc3c(=O)[nH]2)cc1C	x	n	n	n
O=C1CSC(=S)N1N1C(=O)c2cccc([N+](=O)[O-])c2C1=O	2.8µM	x	x	x
CCN1C(=O)[C@@H]2Cc3c([nH]c4ccccc34)C(c3ccc(OC)cc3)N2C1=S (stereo partly drawn)	x	15µM	n	u
COc1cccc(-c2ccc(CN3C(C(C)C)C(=O)N(Cc4cn(CCC5OCCO5)nn4)CCS3(=O)=O)cc2)c1OC (stereo not drawn)	x	u	n	21µM
COc1ccc(OCC(=O)Nc2c(C(=O)N3CCN(c4ccccc4)CC3)oc3ccccc23)cc1	n	n	n	u
CCN1C(=O)[C@H]2[C@@H](c3ccc(C)cc3)N[C@]3(CCCN(Cc4ccco4)C3=O)[C@H]2C1=O	x	u	n	n
c1ccc2c(c1)N1CCCN=C1N2CCN1CCCCC1	n	n	n	n
COc1ccc(-c2csc(C(C)(O)c3cccc(F)c3)n2)cc1 (stereo not drawn)	x	13µM	n	18.4µM
COc1cccc([C@@H]2Oc3ccc(OC)cc3/C(=N/O[C@@H](C)c3cc(-c4c(C)cc(C)cc4C)no3)[C@@H]2O)c1	n[21 µM]	x	x	x
Cc1cc(C(=O)N2CCN(c3cccc(Cl)c3)CC2)c2c(C)nn(-c3ccccc3Cl)c2n1	n	29.1µM	n	u
CC(C)CC1NC(=O)c2cc3ccccc3cc2-n2c1nc1ccc(Cl)cc1c2=O (stereo not drawn)	x	u	n	u
Cc1ccsc1CN(C)C(=O)CN1C(=O)NC2(CCCc3ccccc32)C1=O (stereo not drawn)	n	n	n	n
CC(NC(=O)c1ccc2c(c1)N(Cc1ccc(Cl)cc1)C(=O)c1ccccc1S2=O)c1ccccc1 (stereo not drawn)	n	n	n	u
CC(C)NC(=S)N=Nc1c(O)[nH]c2ccc(C(C)C)cc12	n	5.2µM	n	5.8µM
CCOc1ccc(NC(=O)c2oc3ccccc3c2NC(=O)C2CCCCC2)cc1	n	u	n	n
Cc1nc(-c2ccc(C(=O)N3CCCC3)cc2)cs1	n	n	x	n
Cc1ccc(S(=O)(=O)N2CCCCCC2)cc1[N+](=O)[O-]	n	10.3µM	n	u
CCN(CC)CCNC(=O)c1cn(CC)c2cc(N3CCN(C)CC3)c(F)cc2c1=O	x	n	n	n
CCCCCCCCCCCCCCCC(=O)O[C@H](CC(=O)O)C[N+](C)(C)C	n	30µM	x	u
OCc1nc2ccccc2n1Cc1c(F)cccc1Cl	n	15µM!	n	u
FC(F)(F)c1cc(C(F)(F)F)c2ccc(N/N=C/c3ccccc3)nc2n1	n	n	n	n
COc1ccccc1-c1nc(SCC(=O)Nc2ccc(C)c(C)c2)n[nH]1	n	23.1µM	n	23.1µM
O=C(NNc1cccc(Cl)n1)Nc1ccc(Cl)cc1	n	n	n	u
CC(NC(=O)C(Cc1ccccc1)n1cccc1)c1ccccc1 (stereo not drawn)	n	u	x	u
COc1ccc(-c2cc(C(F)F)n3ncc(C(=O)Nc4cc(OC)ccc4OC)c3n2)cc1	n	u	n	n
CC(=O)c1ccc(N(C)C)cc1	n	n	n	n
Cc1sc2nc(COC(=O)c3ccc(Cl)c(N)c3)[nH]c(=O)c2c1C	n	7.3µM	n	16µM
CC(=O)c1cccc(-c2ccc3c(c2)C(C)(Cc2ccc(S(C)(=O)=O)cc2)C(=O)N3)c1 (stereo not drawn)	x	n	n	u
COc1ccc(Cl)cc1NS(=O)(=O)c1ccc2c(c1)NC(=O)CCS2	n	4.6µM	n	u
